High-throughput results from PubChem.
Most compounds without a hit are left out; they make up all but 0.96% or so of the library.
Rhodamine fluor: qHTS Assay for Spectroscopic Profiling in Rhodamine Spectral Region | Rhodamine-region fluorescence, 547/598 nm, Tris buffer; hits give high values | max dye-equivalent concentration, M | 0.05% of 59,000 active | AID 594, 2007; in the data active = max dye-equivalent concentration above about 11 nM; inconclusive = between about 1.1 nM and that limit
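Compounds in 100 mM Tris buffer, pH 8.0, were incubated 15 min at room temperature, then read at 547 nm excitation and 598 nm emission. Fluorescence was normalized against a per-plate six-point rhodamine standard curve as dye-equivalent concentration.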
Fluorescein autfl: qHTS Assay for Spectroscopic Profiling in Fluorescein Spectral Region; Compound autofluorescence, 480/540 nm, fluorescein-equivalent; hits give high values; max fluorescein-equivalent concentration, M; 0.91% of 59,000 active; AID 593, 2007; in the data active = max fluorescein-equivalent concentration above about 10 nM; inconclusive = between about 1.1 nM and that limit
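Library compounds, added at multiple concentrations to pH 8.0 Tris buffer (100 mM), incubate 15 min at room temperature before CCD imaging at 480 nm excitation and 540 nm emission.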
A647 fluor: qHTS Assay for Spectroscopic Profiling in A647 Spectral Region; 59,000 tested, under 10 active; Compound fluorescence, A647 channel (570/671 nm), Tris buffer; max dye-equivalent concentration, M;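 also: values scaled relative to a standard on each plate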
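Spectral profiling of library compounds in pH 8.0 Tris: 15 min room-temperature incubation, single ex/em pair (570/671 nm), response normalized to Alexa 647 equivalents.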
Resorufin fluor: qHTS Assay for Spectroscopic Profiling in Resorufin Spectral Region; Compound fluorescence, resorufin region 547/598 nm, buffer; hits give high values; max dye-equivalent concentration, M; 0.04% of 59,000 active; AID 588, 2007
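Tris 100 mM pH 8.0; compound added, 15 min RT; CCD imager read, ex 547 nm/em 598 nm; signal normalized to resorufin standard curve (six concentrations per plate) as dye-equivalent concentration.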
A488 fluor: qHTS Assay for Spectroscopic Profiling in A488 Spectral Region; compound autofluorescence, A488 spectral region, dye equivalency; Compound Type: qHTS ECL - MLSMR; AID 591, 2007; max dye equivalency, M; 0.1% of 59,000 active
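Read-out: relative fluorescence at 480/540 nm, expressed as Alexa 488 dye-equivalent concentration from a six-point A488 standard included per plate. Conditions: 100 mM Tris, pH 8.0; 15 min incubation, room temperature.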
TexasRed autofl: qHTS Assay for Spectroscopic Profiling in Texas Red Spectral Region | Compound fluorescence, Texas Red channel, 547/618 nm; hits give high values | max dye-equivalent concentration, M | 0.06% of 59,000 active | AID 587, 2007; in the data active = max dye-equivalent concentration above about 10 nM; inconclusive = between about 1.1 nM and that limit
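Compound titrations in 100 mM Tris pH 8.0 were incubated 15 min at room temperature and read at 547 nm excitation / 618 nm emission. Texas Red six-point standard curve on each plate converted fluorescence to dye-equivalent concentration.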
Numbers without * were called inactive; i = inactive; ? = inconclusive. Unless noted, no rule for the calls is given here.

SMILES	Rhodamine fluor	Fluorescein autfl	A647 fluor	Resorufin fluor	A488 fluor	TexasRed autofl
N=c1c(C(=O)NCc2ccco2)cc2c(=O)n3ccccc3nc2n1Cc1ccccc1	i	1.9e-08M*	3.4e-08	i	i	i
CC(=O)[C@@]1(O)Cc2c(O)c3c(c(O)c2[C@H](O[C@H]2C[C@H](N)[C@H](O)[C@H](C)O2)C1)C(=O)c1ccccc1C3=O	4.2e-08M*	4.7e-07M*	6.7e-08	2.4e-08M*	2.4e-08M*	?
CCN1C(=O)/C(=C2\C=Cc3ccccc3N2CC)OC1=S	2.2e-08M*	8e-07M*	1.1e-08	2.2e-08M*	3.8e-08M*	?
c1ccc2c(c1)C(=Nc1ccc(N=C3c4ccccc4-c4ccccc43)cc1)c1ccccc1-2	i	i	1e-09	i	i	?
O=C(O)c1cc(O)c2c(c1)C(=O)c1cccc(O)c1C2=O	i	8.6e-08M*	2.3e-08	i	?	i
Cc1cc(Cl)nc(NC(=O)CSc2ccc(Cl)cc2)n1	i	i	3.1e-08	i	i	i
CN(C)c1ncc2nc(-c3cccs3)c(=O)n(C)c2n1	i	1.5e-08M*	1.5e-08	i	i	i
COc1ccc(NC(=O)[C@@H]2[C@@H]3C(=O)N(C4CCCCC4)C(=O)[C@@H]3C3c4ccccc4C=CN32)cc1 (some centres not stated)	i	?	1.8e-09	i	i	i
Nc1nc(Nc2ccccc2)nc2c1ncn2[C@@H]1O[C@@H](CO)[C@H](O)[C@@H]1O	i	?	3.1e-09	i	i	?
O=c1cc(-c2ccc(O)c(O)c2)oc2cc(O[C@@H]3O[C@@H](CO)[C@@H](O)[C@@H](O)[C@H]3O)cc(O)c12	i	?	1e-09	i	i	i
CN1CC=C2C(C#N)=C(N)C(C#N)(C#N)C(c3cccc(Cl)c3Cl)C2C1 (configuration not stated)	i	3.9e-08M*	1.1e-09	i	?	?
CCOn1c(=O)c(-c2cc3ccccc3o2)[n+]([O-])c2ccccc21	i	1.3e-07M*	1.4e-08	i	?	i
Cn1c(=O)[nH]c(=O)c2c1nc(NCc1ccccc1)n2CC(O)c1ccccc1 (configuration not stated)	i	3.6e-08M*	1e-09	i	?	i
O=C1NC(=O)C(c2ccccc2)(c2ccccc2)N1	i	?	1e-09	i	i	i
OC[C@@H]1O[C@@H](n2cnc3c(Nc4ccccc4)ncnc32)[C@@H](O)[C@H]1O	i	?	2.3e-08	i	i	i
CN1CCC(OC(=O)COc2ccc(C(C)(C)C)cc2)CC1	i	3e-08M*	1e-09	i	?	i
CN(C)CCCNC(=O)c1ccc(-c2ccccc2)cc1	i	?	3.9e-08	i	i	i
O=C(O)CCSCc1ccc(I)cc1	i	i	1e-09	i	i	i
COc1ccc2cc(C(c3nnnn3CCc3ccccc3)N3CCC(O)CC3)c(=O)[nH]c2c1 (configuration not stated)	2.4e-08M*	1.4e-08M*	1.2e-09	1.3e-08M*	i	4.1e-08M*
COc1nccc(Nc2ccccc2)c1C#N	i	?	1.7e-08	i	i	?
CCOC(=O)CNC(=O)c1cc(-c2ccc3c(c2)OCCO3)oc1C	i	4.5e-08M*	5.5e-09	i	?	i
CC1=CC(C#N)(C#N)C(C#N)(C#N)C(c2ccccc2)N1 (configuration not stated)	2.8e-08M*	9.2e-08M*	1.7e-09	2e-08M*	?	3.4e-08M*
N#Cc1c(N2CCCCC2)nc(N2CCCCC2)c2c1CCN(Cc1ccccc1)C2	i	4.8e-08M*	1.3e-09	i	?	i
CCNc1ncc2nc(CCc3ccccc3)c(=O)n(CCC#N)c2n1	i	i	1e-09	i	i	i
COc1cc(/C=C(\C#N)C(=O)c2ccc(O)c(O)c2)cc(I)c1O	i	1.3e-08M*	1e-09	i	i	i
C#C[C@@]1(O)CC[C@H]2[C@H]3CCC4=Cc5oncc5C[C@]4(C)[C@@H]3CC[C@@]21C	i	i	3.6e-09	i	i	i
COc1ccc(NC(=O)C2Cc3ccccc3CN2C(=O)c2ccccc2)cn1 (configuration not stated)	i	5.9e-08M*	1e-09	i	?	i
